Results on four compounds are retold here after PubChem BioAssay.

A short description of experiment [1]: P. berghei load reduction in hepatocytes – cell-based, HepG2, luciferase luminescence, HepG2 viability, primary screen (AID 624349).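 Also: 100% = mean of DMSO negative control wells on the same plate.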 The settings on record: P. berghei liver stage in HepG2, luciferase luminescence, concentration not given here; parasite load remaining: stronger effect = lower value; viability: measured here: HepG2 viability without parasites.
Experiment [2] in a line: EMT-state selective cytotoxicity in co-culture – imaging, PC-3E GFP, TEM4-18 mCherry, primary screen (AID 1345086;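 active = compounds killing one labelled cell type while sparing the other, by normalised counts and ratio limits, not self-fluorescent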;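 as to all read-outs here: cells exposed to compound for 72 h before imaging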;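 as to red/green cell ratio (normalised): normalised mesenchymal count divided by normalised epithelial count so high means epithelial killing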). Particulars: PC-3E GFP / TEM4-18 mCherry co-culture, imaging cell counts, at 1 µM; for red/green cell ratio (normalised): actives lie on both sides, counts scaled to control wells, 1 = unselective.
The nature of experiment [3]: viability loss in pontine glioma line – cell-based, SU-DIPG-XVII, MIPE5.0, CellTiter-Glo, qHTS, dose response (AID 1347060; cut-off not given, nearly all actives have AC50 up to about 26 µM;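 as to AC50: cells exposed to compound for 48 hours before viability readout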). Particulars: CellTiter-Glo ATP luminescence.
Experiment [4] is described as follows: viability loss in pontine glioma line – cell-based, SU-DIPG-XIII, MIPE4.0, CellTiter-Glo, qHTS, dose response (AID 1347061; cut-off not given, nearly all actives have AC50 up to about 37 µM;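 also: cells exposed to compound for 48 hours before readout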). The settings on record: CellTiter-Glo ATP luminescence.
Experiment [5] can be described thus: viability loss in pontine glioma line – cell-based, SU-DIPG-XIII, MIPE5.0, CellTiter-Glo, qHTS, dose response (AID 1347064; cut-off not given, nearly all actives have AC50 up to about 23 µM;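 as to AC50: cells exposed to compound for 48 hours before the viability read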). Particulars: CellTiter-Glo ATP luminescence.
The nature of experiment [6]: viability loss in pontine glioma line – cell-based, SU-DIPG-XXV, MIPE5.0, CellTiter-Glo, qHTS, dose response (AID 1347065; cut-off not given, nearly all actives have AC50 up to about 26 µM;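 also: cells exposed to compound for 48 hours before ATP readout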). Particulars: CellTiter-Glo ATP luminescence.
Experiment [7] is described as follows: growth inhibition of DIPG cells – cell-based, MIPE4.0 library, CellTiter-Glo luminescence, qHTS (AID 1347066; cut-off not given, nearly all actives have AC50 up to about 30 µM;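 also: cells exposed to compound for 48 hours before readout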). Particulars: SU-DIPG-VI viability, CellTiter-Glo ATP luminescence.
A short description of experiment [8]: JHH-DIPG-1 glioma cell viability, MIPE5.0 library, CellTiter-Glo luminescence, qHTS (AID 1347067; cut-off not given, nearly all actives have AC50 up to about 26 µM;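 also: cells exposed to compound for 48 hours before readout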). The settings on record: JHH-DIPG-1 glioma viability, CellTiter-Glo ATP luminescence.
The nature of experiment [9]: viability loss with induced miR-34 in A549 – imaging, A549 dox-inducible miR-34, nuclei and caspase counts, primary screen (AID 1347080;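 active = compounds whose cell count with miR-34 switched on is under 0.7 times the count with it off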). The settings on record: A549 miR-34 inducible, Hoechst nuclei count, 48 h.
A short description of experiment [10]: compounds altering circadian rhythm period length – cell-based, LOPAC library, luminescence reporter (AID 2774; call rule not given here;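 also: values are relative to mean of DMSO wells on each plate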). The settings on record: circadian reporter cells, at 7 µM, actives lie on both sides.
For experiment [11], the system named is Hepatitis C virus NS3 helicase. Briefly: blockers of NS3h binding to ssDNA – biochemical, fluorescence polarization, LOPAC1280 library, primary screen (AID 687035; in the data active = inhibition above about 37%). Particulars: Purified HCV NS3 helicase, Cy5-dT15 ssDNA binding fluorescence polarization; stronger effect = higher value; concentration not given here.
Experiment [12] can be described thus: compounds altering Cy5-DNA-NS3h complex signal – biochemical, LOPAC1280, artefact control for HCV NS3 helicase inhibitor project (AID 687037; call rule not given here). The settings on record: Cy5-DNA-NS3h complex fluorescence interference counterscreen.
The nature of experiment [13]: viability loss in pontine glioma line – cell-based, SU-DIPG-IV, MIPE4.0, CellTiter-Glo, qHTS, dose response (AID 1347063; cut-off not given, nearly all actives have AC50 up to about 30 µM;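 also: compound exposure lasted 48 hours before the viability readout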). The settings on record: CellTiter-Glo ATP luminescence.
The nature of experiment [14]: blockers of cellular phospholipid synthesis – cell-based, LOPAC library, screen 4, primary screen (AID 1347384; call rule not given here). The settings on record: animal cells, phospholipid biosynthesis inhibition screen; at 10 µM.
Experiment [15] can be described thus: galactose survival enhancers in mitochondrial complex I cybrids – cell-based, galactose medium, ATP luminescence, primary screen (AID 1645843;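 active = z-score of at least 1.8 in each of two replicates, scored against plate mean and spread of sample wells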;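 also: positive z means more ATP and so rescue of galactose-driven cybrid death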). Particulars: complex I mutant cybrid cells, 72 h, stronger effect = higher value.
Experiment [16] can be described thus: MELAS cybrid and Rieske KO viability enhancers – cell-based, MELAS cybrids, Rieske KO mouse fibroblasts, CellTiter-Glo, primary screen (AID 1508586;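 active = mean z-score across replicates of 1.96 or higher in either the MELAS or the Rieske mutant cell line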;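 also: z relative to plate mean and SD of compound and empty wells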). Particulars: low glucose.
The target of experiment [17] is NAD(+) hydrolase SARM1 (Homo sapiens) (UniProt Q6SZW1). Briefly: blocking NAD cleavage by SARM1 SAM-TIR – cell lysate, NAD-Glo luminescence (AID 1508614;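 active = compound whose remaining NAD level is above about 45 nM, limit read from the data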;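 also: higher remaining NAD means stronger inhibition of SARM1 NADase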). The settings on record: SAM-TIR HEK293T lysate NADase, at 1 µM, stronger effect = higher value.
Chain of NAD(+) hydrolase SARM1 (Homo sapiens) (Q6SZW1 whole entry, looked up): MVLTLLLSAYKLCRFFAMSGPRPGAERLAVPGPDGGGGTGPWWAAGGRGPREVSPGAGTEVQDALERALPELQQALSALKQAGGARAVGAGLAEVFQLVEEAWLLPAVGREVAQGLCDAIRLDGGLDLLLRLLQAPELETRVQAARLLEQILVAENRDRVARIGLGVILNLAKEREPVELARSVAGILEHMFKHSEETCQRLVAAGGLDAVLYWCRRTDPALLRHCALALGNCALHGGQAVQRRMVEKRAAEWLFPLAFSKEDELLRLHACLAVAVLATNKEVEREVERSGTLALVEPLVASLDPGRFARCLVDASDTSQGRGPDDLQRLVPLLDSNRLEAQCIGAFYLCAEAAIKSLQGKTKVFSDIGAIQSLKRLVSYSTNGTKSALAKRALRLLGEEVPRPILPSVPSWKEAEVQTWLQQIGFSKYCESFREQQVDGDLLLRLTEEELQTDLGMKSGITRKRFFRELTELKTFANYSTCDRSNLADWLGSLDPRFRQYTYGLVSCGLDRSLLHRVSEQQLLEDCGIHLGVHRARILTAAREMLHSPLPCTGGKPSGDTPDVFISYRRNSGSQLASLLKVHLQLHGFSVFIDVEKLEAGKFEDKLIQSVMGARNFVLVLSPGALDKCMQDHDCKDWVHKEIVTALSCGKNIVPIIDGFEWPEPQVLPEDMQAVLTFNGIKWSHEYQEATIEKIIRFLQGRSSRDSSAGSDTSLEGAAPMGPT
Experiment [18] in a line: growth inhibition, single agents and combos, ICB984, cell-based, cisplatin or BGB combos, synergistic combos for chromothripsis tumors (AID 1671451; call rule not given here;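 also: cells exposed for 96 hours before readout; 0% = vehicle DMSO and 100% = killing by high DMSO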). Particulars: ICB984 medulloblastoma cells, drug combinations, stronger effect = higher value.
Experiment [19] addresses Mitogen-activated protein kinase 7 (Homo sapiens) (UniProt Q13164). Briefly: Gal4-ERK5 driven luciferase induction – cell-based, HTS, primary screen (AID 1508626;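 active = luciferase signal above three times the same-plate solvent-only control wells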;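 also: luciferase driven by Gal4-ERK5 fusion binding five Gal4 sites before minimal TATA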). The settings on record: HeLa Gal4-ERK5 transactivation, 18 h, at 5 µM, stronger effect = higher value.
Setting [20] is: measured here: epithelial PC-3E GFP cell survival.
Setting [21] is: measured here: mesenchymal TEM4-18 mCherry cell survival.
Where [22] appears, read: stronger effect = lower value, cell number ratio, induced over uninduced.
Where [23] appears, read: measured here: relative caspase fold change +Dox/-Dox.
Where [24] appears, read: measured here: total cells with miR-34 induction, stronger effect = lower value.
Setting [25] is: measured here: total cells without miR-34 induction.

The structures appear in SMILES notation. Values joined by “and” are separate entries in the source; they are usually repeats but may differ in a detail not shown here. Equal values may be shown once. Records with an inconclusive call do not appear. Active and inactive are the calls of the source. Rule as the data show it, unless noted: active = parasite load remaining mostly below about 12% (no sharp cut-off); inactive = mostly above about 10%.

Chain of Mitogen-activated protein kinase 7 (Homo sapiens) (Q13164 whole entry, looked up, the tested form may be a part): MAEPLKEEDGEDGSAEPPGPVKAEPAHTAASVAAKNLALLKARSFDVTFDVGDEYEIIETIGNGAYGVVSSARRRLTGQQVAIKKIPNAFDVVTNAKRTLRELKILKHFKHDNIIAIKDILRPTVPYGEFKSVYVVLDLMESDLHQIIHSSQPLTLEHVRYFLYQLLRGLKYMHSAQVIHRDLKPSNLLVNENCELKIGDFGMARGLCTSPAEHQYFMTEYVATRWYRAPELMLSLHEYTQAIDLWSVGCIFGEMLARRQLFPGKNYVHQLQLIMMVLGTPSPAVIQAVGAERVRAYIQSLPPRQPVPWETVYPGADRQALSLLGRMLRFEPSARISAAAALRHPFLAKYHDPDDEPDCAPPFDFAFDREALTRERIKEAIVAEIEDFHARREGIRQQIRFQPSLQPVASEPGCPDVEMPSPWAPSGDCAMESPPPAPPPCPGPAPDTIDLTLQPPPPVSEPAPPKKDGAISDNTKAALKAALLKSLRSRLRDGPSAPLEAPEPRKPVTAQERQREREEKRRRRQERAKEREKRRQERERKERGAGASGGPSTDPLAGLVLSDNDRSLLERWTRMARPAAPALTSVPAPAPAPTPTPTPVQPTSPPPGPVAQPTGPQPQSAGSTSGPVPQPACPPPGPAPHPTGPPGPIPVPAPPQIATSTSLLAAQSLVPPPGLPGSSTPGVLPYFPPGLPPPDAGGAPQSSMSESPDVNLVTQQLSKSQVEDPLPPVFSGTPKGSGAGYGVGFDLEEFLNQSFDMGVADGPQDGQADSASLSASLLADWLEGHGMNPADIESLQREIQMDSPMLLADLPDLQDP

In the case of `Cc1cc2nc3c(=O)[nH]c(=O)nc-3n(CC(O)C(O)C(O)CO)c2cc1C` (stereo not given), in [1], the parasite load remaining was 149% (inactive) and 66% (inactive) and 85.7% (inactive). Further, the viability in [1] was 87.6% and 75.7% and 118%. Further, in experiment [2], the red/green cell ratio (normalised) was 0.96 (inactive). The normalised cell number in [2] (setting [20]) is 1.14; in experiment [2] (setting [21]), 1.1. In addition, the outcome in experiment [3], in experiment [4], in experiment [5], in [6], in [7] and in experiment [8] was inactive. Besides, the fold change in experiment [9] (setting [22]) was 0.948 (inactive); in experiment [9] (setting [23]), 3.38. Moreover, the cell count is 12400 in [9] (setting [24]) and 13100 in experiment [9] (setting [25]).

Take `CC1CC2C3CCC4=CC(=O)C=C[C@]4(C)[C@@]3(F)[C@@H](O)C[C@]2(C)[C@@]1(O)C(=O)CO` (stereo not given in full): in experiment [10], the period change is -0.45 h (inactive). Moreover, in experiment [1], the parasite load remaining is 123% (inactive). For the same compound, the viability in experiment [1] was 71.5%. Further, in [11], the inhibition was -1% (inactive). Also, the fluorescence ratio (interference) in experiment [12] was 1 (inactive). In [2], the red/green cell ratio (normalised) is 1.04 (inactive). Moreover, the normalised cell number in [2] (setting [20]) turned out to be 1.32; in experiment [2] (setting [21]), 1.37. The compound was called inactive in experiment [4], in [13], in experiment [7] and in experiment [14]. Further, the fold change in experiment [9] (setting [22]) is 0.94 (inactive); in experiment [9] (setting [23]), 1.79. The results for the cell count in experiment [9] (setting [24]) and in [9] (setting [25]) were 7510 and 7990, respectively. Also, the z-score in experiment [15] is 1.44 (inactive).

Turning to `Cc1c(-c2cnccn2)ssc1=S`, in experiment [1], the parasite load remaining is 10.1% (inactive). In addition, the viability in experiment [1] turned out to be 65%. The red/green cell ratio (normalised) in [2] was 1.09 (inactive). In addition, the normalised cell number in experiment [2] (setting [20]) came out at 0.9; in [2] (setting [21]), 0.98. Besides, the AC50 in experiment [3] was 10.5 µM (active); in experiment [5] it was 10.5 µM (active); in experiment [6], 11.8 µM (active); in experiment [8] it was 14.8 µM (active). In addition, the results for the fold change in [9] (setting [22]) and in experiment [9] (setting [23]) were 0.88 (inactive) and 1.25, respectively. Moreover, the cell count in experiment [9] (setting [24]) came to 9050; in experiment [9] (setting [25]), 10300. The z-score is 0.683 (inactive) in experiment [16] (MELAS cybrid survival, CellTiter-Glo 48 h, stronger effect = higher value); -0.106 in experiment [16] (Rieske KO mouse fibroblast survival, CellTiter-Glo 72 h); -0.085 (inactive) in experiment [15]. Moreover, the remaining NAD in experiment [17] is 10 nM (inactive). Besides, the inhibition in [18] (BGB IC20 combo, at 0.005 µM) is -28.8%; in experiment [18] (BGB IC40 combo, at 0.005 µM), -23.8%; in experiment [18] (BGB IC40 combo, at 0.05 µM), -8.66%; in experiment [18] (at 0.5 µM), -19.7% (inactive); in experiment [18] (cisplatin combo, at 0.05 µM), -8.66%; in experiment [18] (cisplatin combo, at 0.5 µM), -33.7%. Moreover, the inhibition is -21.2% in experiment [18] (cisplatin combo, at 5 µM) and -0.147% in experiment [18] (measured here: 5 uM single agent, at 5 µM).

`CN(C)CC[C@H](c1ccc(Cl)cc1)c1ccccn1`: the parasite load remaining in [1] was 101% (inactive) and 66.4% (inactive). For the same compound, in experiment [1], the viability is 77.5% and 96.6%. For the same compound, the red/green cell ratio (normalised) in experiment [2] is 1.35 (inactive). The normalised cell number worked out at 0.95 in experiment [2] (setting [20]) and 1.28 in experiment [2] (setting [21]). Further, the call in [4], in experiment [13] and in experiment [7] was inactive. The fold change in [9] (setting [22]) is 0.84 (inactive); in experiment [9] (setting [23]), 2.94. Further, the cell count in experiment [9] (setting [24]) was 10500; in experiment [9] (setting [25]), 12500. The luciferase signal in experiment [19] is 80 AU (inactive).
